High-throughput results from PubChem BioAssay.
HCMV antiviral – blocks human cytomegalovirus replication | HFF cells, HCMV-luciferase reporter, 72 h; active compounds read low | activity change, negative = inhibition, % at 57.5 µM | actives 4.5% (n = 410,000); in the data active = activity change below about -60%; inconclusive = no clear call, values can overlap the other calls; inactive = above about -39%
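Two compound doses tested in HFFs infected with HCMV-luciferase, MOI 1 PFU/cell, 72 h at 37C. Lysate luminescence read with OneGlo; data normalized against buffer-only and 10uM Salinomycin inhibitor controls.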
MARV entry inh – blocks Marburg virus binding to or entry into cells | Marburg virus pseudotyped entry inhibition, cell reporter | Potency, µM (highest dose often 37.8 µM), for the others: at the top dose activity change, negative = inhibition, actives largely listed as inhibitors | actives 1.8% (n = 300,000) | AID 540276; calls by dose curve; tested in HEK293 cells; note: potency is the fitted concentration of half-maximal effect
VACV mCherry inh – vaccinia inhibition (mCherry reporter); Vaccinia virus mCherry reporter infection, fluorescence; Potency, µM (highest dose often 36.5 µM), for inactives: top-dose activity change, negative = inhibition, most hits filed as inhibitors; actives 0.63% (n = 310,000); AID 720579; calls by dose curve; tested in A549 cells; note: potency is the fitted concentration of half-maximal effect; nearly all actives have a fitted effect of over 35% in size
Lassa entry inh – Lassa virus entry inhibition; Lassa virus pseudotype entry inhibition, cell reporter; Potency, µM (top dose mostly 37.9 µM), for inactives: at the top dose activity change, negative = inhibition, actives largely listed as inhibitors; actives 1.2% (n = 300,000); calls by dose curve; tested in HEK293 cells; note: potency is the fitted concentration of half-maximal effect; nearly all actives have a fitted effect of over 50% in size
HCV inhibitor – blocks hepatitis C virus. Potency, µM (highest dose often 41.8 µM), for inactives: top-dose activity change, negative = inhibition, usual class: inhibitors. actives 3.4% (n = 340,000). Huh7.5.1 HCVcc-Cre infection, luciferase reporter, 44 h; active = well fitted inhibition curve with a large enough effect; inconclusive = small, poorly fitted or top-dose-only effect, or another doubt; inactive = no such curve, though single readings can be large or run the other way; note: potency is the fitted concentration of half-maximal effect
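Infectious HCVcc-Cre (~0.5 moi) was added to cells just after compound, with cells seeded 4 h earlier at 1,000 per well. Luciferase activity after 44 h culture reported infection; substrate was incubated 15 min at room temperature before reading.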
Vaccinia Venus – vaccinia inhibition (Venus reporter). AID 720580. Potency, µM (top dose mostly 36.5 µM), for inactives: top-dose activity change, negative = inhibition, actives largely listed as inhibitors. actives 0.46% (n = 330,000). Vaccinia virus Venus reporter expression, fluorescence; calls by dose curve; tested in A549 cells; note: potency is the fitted concentration of half-maximal effect; nearly all actives have a fitted effect of over 30% in size
Active calls of the source: *; i = inactive; ? = inconclusive; . = no result shown; [ ] = dose if it differs, or a comment. This is a sample that favours compounds with a hit; in the whole collection about 7.8% have one here. % is set by controls: 0 for no effect and ±100 for the full control effect.

SMILES | HCMV antiviral | MARV entry inh | VACV mCherry inh | Lassa entry inh | HCV inhibitor | Vaccinia Venus
Cc1ccc(Cl)cc1-n1c(CCC(=O)O)ccc1-c1cccs1 | 24 | 19%[46.1 µM] | 7% | -4%[46.1 µM] | . | 6%
O=C1c2ccccc2-c2nccnc21 | 63 | -6% | . | -7% | 25% | .
CCOc1ccc(NC(=O)CCc2c(C)nc3c(c(C)nn3-c3ccccc3)c2C)cc1 | 12 | -12%[46.1 µM] | -12% | ? | . | -8%
O=C(NCCc1ccc(Cl)cc1)C1CCN(S(=O)(=O)c2ccc(Br)s2)CC1 | -38 | -21%[46.1 µM] | -28% | -16% | 10µM* | -22%
COc1cccc(CN2C(=O)C(C)N(C(=O)c3c(F)cccc3F)c3ccccc32)c1 (stereo unspecified) | -83* | . | . | . | 10µM* | .
CCCCOc1cc(NCc2ccccc2)c2ncn(C(C)C)c2c1 | ? | . | -29% | . | 11µM* | ?
CCCC1=Nc2cc(C(=O)NC3CCC(C)CC3)ccc2Sc2ccccc21 (stereo unspecified) | -77* | ? | -26%[7.34 µM] | ? | . | -21%[7.34 µM]
Cc1ccc2nc(C)c3c(c2c1)OC(C(C)(Cl)Br)C3 (stereo unspecified) | -20 | -23%[46.1 µM] | 17% | ? | 7.1µM* | -4%
COCc1c(C(=O)NC2CCCC2)cnn1-c1nccc(-c2cc(C)sc2C)n1 | . | . | -11% | . | . | -6%
Cc1ncc(CO)c(/C=N/NC(=O)c2ccc(Br)cc2)c1O | . | -26% | . | ? | 9% | .
COc1cc(N)c(Cc2nccc3cc(OC)c(OC)cc23)cc1OC | 2 | -15%[46.1 µM] | ? | ? | -19% | 1%
CCC(C)Nc1nc(-c2ccccn2)nc2ccccc12 (stereo unspecified) | -99* | . | . | . | ? | .
C[C@@H]([C@H](O)c1ccc(O)cc1)N1CCC(Cc2ccccc2)CC1 | . | 21µM* | . | . | . | .
COc1cc(/C=N/O)ccc1OCc1ccc(Cl)cc1 | 137 | . | . | . | . | .
CCn1cc(C(=O)NC[C@H]2CCCO2)c(=O)c2cc(F)c(N3CCN(C)CC3)cc21 | . | -21% | . | . | . | .
O=C(NCc1ccncc1)c1ccc(Oc2ccccc2)cc1 | -18 | 13%[46.1 µM] | -20% | -17% | ? | -9%
COCC1CCCN(Cc2ccc3c(c2)CN(C(=O)c2ccc(-n4cccn4)cc2)CCO3)C1 (stereo unspecified) | . | . | -12% | . | . | 4%
COc1ccc(-n2nc(C(=O)NCCc3ccc(OC)c(OC)c3)c3c4ccccc4n(C)c3c2=O)cc1Cl | 10 | ? | -4% | ? | . | -3%
O=C(NC1CCCCCC1)c1ccc(CS(=O)c2cccc(Cl)c2)o1 (stereo unspecified) | 9 | . | -9% | 13%[46.1 µM] | . | -7%
CCc1cccc(C)c1NC(=O)CSc1nnc(N)s1 | -16 | . | -10% | -17%[46.1 µM] | . | -11%
Cc1ccc(/C=C/C(=O)c2c(C)nc3ccccn23)cc1 | -88* | ? | . | -29% | 9% | .
CC(C)=CCC/C(C)=C/CO/N=C1\C[C@@H](O)[C@@H](O)[C@@H]2[C@@H]3C(=O)N(Cc4ccc5c(c4)OCO5)C(=O)[C@@H]3CC[C@@H]12 | . | -17%[14.2 µM] | . | . | . | .
COc1cccc(-c2cc(C(=O)Nc3cnn(Cc4ccc(Cl)cc4Cl)c3)no2)c1 | ? | -7%[46.1 µM] | ? | ? | . | 11µM*
CCCCC(=O)Nc1cccc(NC(=O)c2ccc3c(c2)OCO3)c1 | 16 | -5% | . | -6% | 2.8µM* | .
COc1ccc(-c2nc(C(=O)NCC3CCCO3)cc3c2[nH]c2ccccc23)cc1 (stereo unspecified) | ? | . | ? | . | 3.5µM* | -21%
COc1ccc(C(C(=O)NC(C)(C)C)n2c(-c3ccc(=O)[nH]c3)nc3ccccc32)cc1 (stereo unspecified) | -86* | . | -13% | . | . | -15%
Cc1cccc(C(=O)NNC(=O)c2ccc(S(=O)(=O)N3CCOCC3)cc2)c1 | -75* | ? | -7% | ? | 18% | -23%
